This note sets out measurements from article PMC7819943, “Rice protein-binding microarrays: a tool to detect cis-acting elements near promoter regions in rice”.

In all, about 68,000 sequences were measured (“fluorescence intensity (a.u.)”: median about 9,100, highest 2% from about 16,000 on). The sample as a whole holds a higher share of the highest values than the screen did.

OsWRKY34, sequence (Q0JBA9 entry or part of it): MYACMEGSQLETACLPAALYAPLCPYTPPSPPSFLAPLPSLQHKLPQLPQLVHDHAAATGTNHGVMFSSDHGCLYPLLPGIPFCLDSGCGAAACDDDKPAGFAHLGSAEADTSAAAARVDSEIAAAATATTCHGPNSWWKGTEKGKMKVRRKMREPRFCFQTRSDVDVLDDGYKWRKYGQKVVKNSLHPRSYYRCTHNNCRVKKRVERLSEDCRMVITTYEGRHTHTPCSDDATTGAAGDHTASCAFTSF

The experiment addresses OsWRKY34 (Oryza sativa, UniProt Q0JBA9 1-250). As to the kind of experiment: protein-binding microarray (RPBM); PBS, 2% BSA, 51.3 ng/ul salmon testes DNA, 50 uM zinc acetate, 200 nM TF, 25 C, 1 h; high values mean tight binding. Particulars: protein: recombinant; tags: N-terminal polyhistidine and DsRed monomer fusion (pET32a); label: CyDye5-dUTP incorporated in the synthesized complementary strand; 3' TTTTT single-stranded linker to array surface; dsDNA, one strand shown. The method, boiled down: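 A custom Agilent array was converted to double-stranded form by primer extension with Cy5-dUTP and blocked with 2% BSA. Protein at 200 nM in PBS with 2% BSA, salmon testes DNA and 50 µM zinc acetate was applied for 1 h at 25 °C, followed by washing. The proteins were polyhistidine–DsRed N-terminal fusions of transcription factors, expressed in E. coli BL21-CodonPlus and Ni–NTA-purified. The binding signal is per-feature fluorescence intensity (arbitrary units) from an Axon 4000B scanner.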
“TATTTGATCCCGTTTTTTAAAATCGAGCTTACCGTTTGACCGGAGTCACCTAGTGCAG”: the binding signal was 10500 fluorescence intensity (a.u.).

As to “CTCTGACTCTCTGTTCCAATTCCCACACGTTTCTCTCGCGCGGAGTCACCTAGTGCAG”, the binding signal was 14800 fluorescence intensity (a.u.).

In the case of “CCTATGAAGAAACTTACGCTGACGGCTGACCTAAACGTGCCGGAGTCACCTAGTGCAG”, the binding signal was 11000 fluorescence intensity (a.u.). Turning to “GCGCTGTGGTCCCGGCGCCGGCAGTGGTTGCTTCTGCGCGCGGAGTCACCTAGTGCAG”, the binding signal was 8560 fluorescence intensity (a.u.). The same measure for “GTGGGTTGGGCCAAAGAAAGGTAGGCTGAGTGGAGGGATGCGGAGTCACCTAGTGCAG”: 10400 fluorescence intensity (a.u.); for “TGTAGTTGTGAGTGTATTCGTTTGTACTGTTTTTTTTATACGGAGTCACCTAGTGCAG”: 11900 fluorescence intensity (a.u.); for “CCCACGCAGATCTCCGCTTTTTCCCGGCGGCAACCACGCCCGGAGTCACCTAGTGCAG”: 10200 fluorescence intensity (a.u.).

On to “TAAATGTTTAACGTCGTTGACTTTTTTAAACATGTATGACCGGAGTCACCTAGTGCAG”, for which the binding signal was 19200 fluorescence intensity (a.u.). The same measure for “TACCGCCTGAAATCCAACATTATTATGCACTGTAATTTACCGGAGTCACCTAGTGCAG”: 8170 fluorescence intensity (a.u.); for “CGCCTCCGGCCTCCTCACGCACTGCCGCACCACGTCGCACCGGAGTCACCTAGTGCAG”: 9020 fluorescence intensity (a.u.); for “GGGTTATGTTTCATTTGTATTATTTTCTTAATTCTTACACCGGAGTCACCTAGTGCAG”: 12700 fluorescence intensity (a.u.). With “CCCCAAAATACTCGACGCTGAACTTTCCCATCAGCTAGTACGGAGTCACCTAGTGCAG”, the binding signal was 8280 fluorescence intensity (a.u.). Under “CAGGGCCATGTTCGCTGATACATTGTGTTGGATTGCACTGCGGAGTCACCTAGTGCAG” stands 8030 fluorescence intensity (a.u.); under “TGTCACAGTGTTTTGTTTGTGTTTTTGACCTTGCTTTCCTCGGAGTCACCTAGTGCAG”, 16800 fluorescence intensity (a.u.).

Regarding “TTAAAAAACATTGTACCACAAGTAGCAACAAATTAATGCTCGGAGTCACCTAGTGCAG”, the binding signal was 26900 fluorescence intensity (a.u.). Under “ATATTTCTATGATTCTATCCCCTCCAGATTTATCGGCGCCCGGAGTCACCTAGTGCAG” stands 8310 fluorescence intensity (a.u.); under “CTCTCCTCCCTATTCTTTTCCTTTCCTCTCCTTTCCTTTCCGGAGTCACCTAGTGCAG”, 8870 fluorescence intensity (a.u.). The same measure for “AATATTTCATCAGTTTCTAAATTTTTGACGCCGTTGACTTCGGAGTCACCTAGTGCAG”: 10200 fluorescence intensity (a.u.); for “TTTACATATAATTTTCTTTAGGGTTTTATAGCTTTTTTAACGGAGTCACCTAGTGCAG”: 8600 fluorescence intensity (a.u.). Under “TCCTCCTCGCCGCCCGGCGAATCCCGCGCCTCCTCGCTTCCGGAGTCACCTAGTGCAG” stands 9070 fluorescence intensity (a.u.); under “GGCGAGGCGAATGTGATGGGCTAAGTTTTGTCGTTGGCAACGGAGTCACCTAGTGCAG”, 8210 fluorescence intensity (a.u.).

With “GTTTCAGGTTTTTGCAGCCAACAGTTTTGCTGATTTTTTACGGAGTCACCTAGTGCAG”, the binding signal is 9480 fluorescence intensity (a.u.).

Regarding “CTCTCTCTCTGCTGCTGCTCTCTAATCAGTAACCAGTAGTCGGAGTCACCTAGTGCAG”, the binding signal was 9580 fluorescence intensity (a.u.). Under “CCTCCGTTTCTAAATATTTAACGCCATTGACTTTTTAGCACGGAGTCACCTAGTGCAG” stands 9160 fluorescence intensity (a.u.); under “CATTCACAACATCAAATTACATCTGCAGAGAGATCGCTCGCGGAGTCACCTAGTGCAG”, 33900 fluorescence intensity (a.u.); under “TATATATATATATATATATATATATATATATATGTGTGTGCGGAGTCACCTAGTGCAG”, 18100 fluorescence intensity (a.u.). Regarding “GTTTGATCCATTACAGCTCCACATATATTGTGAAATCATTCGGAGTCACCTAGTGCAG”, the binding signal is 10500 fluorescence intensity (a.u.). Under “TACTACCTCCGTTTTTAATAGATGACGCCGTTGACTTTTTCGGAGTCACCTAGTGCAG” stands 23700 fluorescence intensity (a.u.).

Regarding “GTTTTTAATTTCGATAATATTTGATTCTGTTTTCGTGTCCCGGAGTCACCTAGTGCAG”, the binding signal is 8930 fluorescence intensity (a.u.).

Consider “TTGACCTTTTCTTTGTTGAACGTTGACCGTTCCGTCTTATCGGAGTCACCTAGTGCAG”, for which the binding signal was 14300 fluorescence intensity (a.u.). The same measure for “CGCCCCTTGATTCGCCTCGTTTTTTCTTTTCCCTTTTTTTCGGAGTCACCTAGTGCAG”: 9920 fluorescence intensity (a.u.); for “GTCTAGTATAAATCAACGCCACACCACTTGCCTAGTCATCCGGAGTCACCTAGTGCAG”: 8070 fluorescence intensity (a.u.). Under “TAAGATGTTTTGACTTTGGTCAAAGTCAAACTACTTTGAGCGGAGTCACCTAGTGCAG” stands 13200 fluorescence intensity (a.u.); under “ATTCAACACTTTTAAAATATTTTGATTGCGGTTTCTTTTACGGAGTCACCTAGTGCAG”, 9530 fluorescence intensity (a.u.).

Take “ACTAGGGTTCTCTTCTCACTCCATCGCTAGCGGCGGCTCACGGAGTCACCTAGTGCAG”: the binding signal was 8340 fluorescence intensity (a.u.). For “CACGCACCCTCTTTCCCGTGCTTCGTGTGCCCTTCGATCGCGGAGTCACCTAGTGCAG”, the binding signal is 9430 fluorescence intensity (a.u.). The same measure for “TACATCCCTTGCCATCTCCATCGCCGGCTTCCTCGCCATTCGGAGTCACCTAGTGCAG”: 17100 fluorescence intensity (a.u.); for “ACCCGTCTCTCTTTCTTTCTTTCTCTCTCTCCTGTGTTTTCGGAGTCACCTAGTGCAG”: 8600 fluorescence intensity (a.u.). The same measure for “AATCTCGTTCCTTGCTGTTGTGACTAGTATCGTTGCCTACCGGAGTCACCTAGTGCAG”: 10500 fluorescence intensity (a.u.); for “GTGGGTGGGTTTGGAGTTTGGACTGTTTAGGGCCTTTTGACGGAGTCACCTAGTGCAG”: 23300 fluorescence intensity (a.u.). Under “TCCCTCTGTTCAAAATGTTTGACACCGTTGACTTTTTAAGCGGAGTCACCTAGTGCAG” stands 20700 fluorescence intensity (a.u.). Consider “AATCTAACGGGTGGGTCTCATGTATTGATGAGGAAGAAGACGGAGTCACCTAGTGCAG”, for which the binding signal was 20800 fluorescence intensity (a.u.). For the sequence “ACAAATTCCTGACTTCACGGTTTTCTATTTGGTTGTAATACGGAGTCACCTAGTGCAG”, the binding signal is 9590 fluorescence intensity (a.u.).

As to “CCACTTTTGCAGATTGCAGGGCGCGCAGTACTGCCGACAGCGGAGTCACCTAGTGCAG”, the binding signal was 18900 fluorescence intensity (a.u.). Under “TATTTGTCATTCGCTGTCTATGACATATGAGCCCTCATGTCGGAGTCACCTAGTGCAG” stands 8280 fluorescence intensity (a.u.). Regarding “ACTTTTCGCTTTTTATATTTGCATAATTTTTTTCAATAAGCGGAGTCACCTAGTGCAG”, the binding signal is 8150 fluorescence intensity (a.u.). Under “CTCATCTCACCCGTCACTACTGCACTGCGCACCATTGCCGCGGAGTCACCTAGTGCAG” stands 8540 fluorescence intensity (a.u.); under “GGGGAAGGAGAAGAGGAAGGAGAGGGGAGGAGGAGGAGGGCGGAGTCACCTAGTGCAG”, 8870 fluorescence intensity (a.u.); under “GGTGTGATATATCTGGTTTTGTGGTTCGGTGGGGTAATTCCGGAGTCACCTAGTGCAG”, 22000 fluorescence intensity (a.u.).

Regarding “TCACCACTGCTGCTCTCGCTGCCGTCCTTGTTCTTCGCGCCGGAGTCACCTAGTGCAG”, the binding signal is 8110 fluorescence intensity (a.u.).

For “GCCACGAGTTCCACGGCCGCGGCGTCGTCGTCGTCGTCGTCGGAGTCACCTAGTGCAG”, the binding signal is 8090 fluorescence intensity (a.u.). The same measure for “TTCTGAACCGTGTTAAAATGCTACAAAATTTTCCCTTTTTCGGAGTCACCTAGTGCAG”: 8570 fluorescence intensity (a.u.); for “TGGCGCGTGGGAGGGTCAGCCTAGGGCGTCGGAGGGGCGGCGGAGTCACCTAGTGCAG”: 13400 fluorescence intensity (a.u.); for “TTTCTTGATTAGGGTTTGAATTCATATTACTAACTTTCCTCGGAGTCACCTAGTGCAG”: 8450 fluorescence intensity (a.u.). Under “TCCCCGCGGGCATGCCCGTTGCTGCGGGCGCAGCTCAATTCGGAGTCACCTAGTGCAG” stands 8280 fluorescence intensity (a.u.); under “GCGGATGGAATGGCAAGGGAGGAAACTGGTGGGGTGGGAGCGGAGTCACCTAGTGCAG”, 8960 fluorescence intensity (a.u.).

For the sequence “ATGTACGACGCTATTGACTTTTTAACCAACGTTTGACTATCGGAGTCACCTAGTGCAG”, the binding signal was 11000 fluorescence intensity (a.u.). With “AAGGGTGGGCGTGATGGAGTTTGGATGGGCCCTGCGACGGCGGAGTCACCTAGTGCAG”, the binding signal was 9160 fluorescence intensity (a.u.). As for “TTGTCCTCAGCCGGCAGTGTAGGTTCCGGGAGGGCGGGGTCGGAGTCACCTAGTGCAG”, the binding signal was 19300 fluorescence intensity (a.u.).

Regarding “ACCACTTGGCTTTCTTTCTTTTATCCGGTTAGTTCCGGCGCGGAGTCACCTAGTGCAG”, the binding signal was 8090 fluorescence intensity (a.u.).

With “ACCGGCTCTCTAATCCTTAAATTCTGGCTTTGCTGCTAGTCGGAGTCACCTAGTGCAG”, the binding signal was 9240 fluorescence intensity (a.u.).
